From the supplement of paper PMC9844399 come the findings set out here.

The structures appear in SMILES notation. Structures can show the parent of a compound that is named as a salt.
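Also: Hoechst-stained nuclei counted by automated confocal imaging of four fields per well in 384-well plates, with the robust Z-score based on the per-plate DMSO median and robust SD.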

For this assay, the system named is HeLa. Put plainly: nuclear count per well, robust Z-score vs DMSO; higher = more cells (less toxicity). The following applies: 10 µM; 6 h.
Consider `CC(C)Nc1cccnc1N1CCN(C(=O)c2cc3cc(NS(C)(=O)=O)ccc3[nH]2)CC1` [Delavirdine Mesylate], for which the “nuclear count per well” value was -0.582. With `CCCCC[C@H](O)/C=C/[C@H]1[C@H](O)CC(=O)[C@@H]1C/C=C\CCCC(=O)O` [Prostaglandin  E2], the “nuclear count per well” value was determined as 1.41. For `CC(C)(C)c1cc(O)c(C(C)(C)C)cc1O` [2,5-Ditertbutylhydroquinone], the “nuclear count per well” value is -0.952.

`CC/C=C\C/C=C\C/C=C\C/C=C\C/C=C\CCCC(=O)O` [Eicosapentaenoic acid (20:5 n-3)]: the “nuclear count per well” value stood at 0.276. For `NS(=O)(=O)c1cc(C2(O)NC(=O)c3ccccc32)ccc1Cl` (stereo not given) [Chlorthalidone], the “nuclear count per well” value is 1.13. As for `NNc1nncc2ccccc12`, the “nuclear count per well” value stood at 0.131. Next, `COc1ccc(CC2c3cc(OC)c(OC)cc3CC[N+]2(C)CCC(=O)OCCCCCOC(=O)CC[N+]2(C)CCc3cc(OC)c(OC)cc3C2Cc2ccc(OC)c(OC)c2)cc1OC` (stereo not given) [Atracurium Besylate]: -0.75; `CCCOc1ccccc1-c1nc2[nH]nnc2c(=O)[nH]1` [Zaprinast]: 0.648; `C[C@H]1c2cccc(O)c2C(=O)C2=C(O)[C@]3(O)C(=O)C(C(N)=O)=C(O)[C@@H](N(C)C)[C@@H]3[C@@H](O)[C@@H]21`: 0.141. As for `C[C@@H](NCCCc1cccc(C(F)(F)F)c1)c1cccc2ccccc12`, the “nuclear count per well” value was 0.291.

Turning to `O=C[C@@H]1CCCN1C(=O)[C@@H]1CCCN1C(=O)OCc1ccccc1` [Z-prolyl-prolinal], the “nuclear count per well” value was found to be 0.514.

Consider `Oc1cc2c(cc1O)CN(C(=S)NCCc1ccc(Cl)cc1)CCC2` [Capsazepine], for which the “nuclear count per well” value is -1.71. For `COc1ccc2cc(CCC(C)=O)ccc2c1` [Nabumetone], the “nuclear count per well” value worked out at 0.192. `CN[C@H]1CC[C@@H](c2ccc(Cl)c(Cl)c2)c2ccccc21` [Sertraline hydrochloride]: the “nuclear count per well” value is -0.819.

For `CCCCNC(=O)NS(=O)(=O)c1ccc(C)cc1` [Tolbutamide], the “nuclear count per well” value was 0.69. Next, `Cc1ccc2c(c1)C(=O)C1(O)CCN(c3ccccc3)C1=N2` (stereo not given) [Blebbistatin]: 0.352. In the case of `CCCNCC(O)COc1ccccc1C(=O)CCc1ccccc1` (stereo not given) [Propafenone], the “nuclear count per well” value was -0.0763.

As for `Cn1cc(-c2ccc3c(c2)CCN3C(=O)Cc2cccc(C(F)(F)F)c2)c2c(N)ncnc21`, the “nuclear count per well” value was -0.304. In the case of `CO/N=C(\C(=O)N[C@@H]1C(=O)N2C(C(=O)O)=C(COC(C)=O)CS[C@H]12)c1csc(N)n1` [Cefotaxime Acid], the “nuclear count per well” value amounted to 0.588. Regarding `CC(C)C[C@@H](/C=C/S(C)(=O)=O)NC(=O)[C@H](CC(C)C)NC(=O)[C@H](CC(C)C)NC(=O)OCc1ccccc1`, the “nuclear count per well” value is -0.193. Consider `CCCCC/C=C\C/C=C\CC1OC1C/C=C\CCCC(=O)O` (stereo not given) [8,9-Epoxyeicosatrienoic acid], for which the “nuclear count per well” value stood at 1.06. For the compound `CC(N)C12CC3CC(CC(C3)C1)C2` (stereo not given), the “nuclear count per well” value was -0.939. For the compound `CCc1nn(CCCN2CCN(c3cccc(Cl)c3)CC2)c(=O)n1CCOc1ccccc1`, the “nuclear count per well” value is -0.206.

In the case of `O=C(O)CCCC=CCC1C2CCC(O2)C1CNNC(=O)Nc1ccccc1` (stereo not given), the “nuclear count per well” value came to 0.408. Consider `O=C(NCc1ccncc1)C12CC3CC(C1)CC(c1ccc(Cl)cc1)(C3)C2`, for which the “nuclear count per well” value was -0.272. As to `CN(C)CCOC(c1ccccc1)c1ccccc1`, the “nuclear count per well” value is -1.81. Turning to `CC(C)C(=O)OCC(=O)[C@@]12O[C@H](C3CCCCC3)O[C@@H]1C[C@H]1[C@@H]3CCC4=CC(=O)C=C[C@]4(C)[C@H]3[C@@H](O)C[C@@]12C` [Ciclesonide], the “nuclear count per well” value turned out to be 1.13.

For `CCCCC/C=C\C[C@@H](O)/C=C/C=C/C=C\[C@@H](O)CCCC(=O)O` [Leukotriene B4], the “nuclear count per well” value was -0.213.

As to `CN(N=O)C(=O)N[C@@H](C=O)[C@@H](O)[C@H](O)[C@H](O)CO` [Streptozocin], the “nuclear count per well” value is 0.59.

`CCCCCCCCCCCCC/C=C/[C@@H](O)[C@H](CO)NC(=O)CCCCCCCCCCCCCCC` [C16 Ceramide]: the “nuclear count per well” value is 0.167.

Consider `CC1(C)O[C@@H]2C[C@H]3[C@@H]4C[C@H](F)C5=CC(=O)CC[C@]5(C)[C@H]4[C@@H](O)C[C@]3(C)[C@]2(C(=O)CO)O1` [Flurandrenolide], for which the “nuclear count per well” value is -0.309.

Take `CCCCC[C@H](O)C/C=C1/C(=O)C=C[C@@H]1C/C=C\CCCC(=O)O` [D12-Prostaglandin J2]: the “nuclear count per well” value turned out to be 0.379.

Regarding `CN1C(=O)OC(C)(C)C1=O` [Trimethadione], the “nuclear count per well” value is -1.17. As for `CCOC(=O)C1=C(COCCN)NC(C)=C(C(=O)OC)C1c1ccccc1Cl` (stereo not given) [Amlodipine besylate], the “nuclear count per well” value was -1.29. On to `C[S+]([O-])c1ccc(-c2nc(-c3ccc(F)cc3)c(-c3ccncc3)[nH]2)cc1` (stereo not given), for which the “nuclear count per well” value amounted to 1.

For `CC1=CC(=O)c2ccccc2C1=O` [Menadione], the “nuclear count per well” value is -0.0188. Turning to `O=C1Nc2ccc(Cl)cc2[C@@](C#CC2CC2)(C(F)(F)F)O1` [Efavirenz], the “nuclear count per well” value was 0.00509. Turning to `CC(=O)O[C@H]1C(=O)[C@@]2(C)[C@H]([C@H](OC(=O)c3ccccc3)[C@]3(O)C[C@H](OC(=O)[C@H](O)[C@@H](NC(=O)c4ccccc4)c4ccccc4)C(C)=C1C3(C)C)[C@]1(OC(C)=O)CO[C@@H]1C[C@@H]2O` [Taxol = Paclitaxel], the “nuclear count per well” value was -2.61.

Turning to `Nc1ncnc2c1nc(Br)n2[C@@H]1O[C@@H]2COP(=O)(O)O[C@H]2[C@H]1O` [8-Bromo-cAMP], the “nuclear count per well” value is -0.764.

Consider `COC(=O)CCC(=O)CN`, for which the “nuclear count per well” value was -1.44.
